# Test results taken from PubChem BioAssay (NCATS).
# Inconclusive results are not listed. Active and inactive are the calls of the source. Unless noted, calls come from the whole dose curve; as a rule, active = well fitted curve in the direction sought with a large enough effect; inconclusive = small, poorly fitted or top-dose-only effect, or another doubt; inactive = no such curve, though single readings can be large; an effect the other way counts as inactive or inconclusive.
# Tests used:
# [1] = qHTS to identify inhibitors of the type 1 interferon - major histocompatibility complex class I in skeletal muscle: primary screen against the NCATS Mechanism Interrogation Plate v5.0 (MIPE) Libary (AID 1347411);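 note: plate controls were vehicle for no effect and reference inhibitor for full effect; nearly all actives have a fitted effect of over 65% in size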
# How it was run: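 Luminescence from CRISPR HiBit-tagged endogenous HLA-B in human myoblasts reported MHC class I level after 24 h of IFN-beta (4 ng/ml) plus compound. Compounds ran as 11-point 1:3 series, top 46 uM final.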
# [2] = biological target: Glutathione peroxidase 1 (Homo sapiens) (UniProt P07203); experiment: Primary qHTS Assay for Inhibitors of Recombinant Selenoprotein Glutathione Peroxidase 1 (GPX1) (AID 1845191); note: nearly all actives have a fitted effect of over 65% in size; note: potency is the fitted concentration of half-maximal effect
# How it was run: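 GPX1 10 nM, GR 100 nM, GSH 1 mM, NADPH 0.5 mM, CHP 0.5 mM (final). 30-min cpd preincubation, RT. Ex340/Em450 read t=0, t=15 min.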
# [3] = biological target: Phospholipid hydroperoxide glutathione peroxidase GPX4 (Homo sapiens) (UniProt P36969); experiment: Primary qHTS Assay for Inhibitors of Recombinant Selenoprotein Glutathione Peroxidase 4 (GPX4) (AID 1845192); details: outcome: dose series up to 50 µM unless noted; note: nearly all actives have a fitted effect of over 65% in size; note: potency is the fitted concentration of half-maximal effect; for activity change, negative = inhibition: % is set by controls: 0 for no effect and ±100 for the full control effect
# How it was run: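 qHTS, GR-coupled: GPX4 200 nM + cpd 30 min RT → GSH 1 mM, NADPH 0.5 mM, GR 100 nM → CHP 0.5 mM start; fluor 340/450 at t0 and t15 min; no-enzyme wells as control.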
# [4] = qHTS drug screen for cell cycle checkpoint inhibitors in PARPi-resistant BRCA-mutant ovarian cancer cell lines. (AID 1963452; calls by dose curve; note: potency is the fitted concentration of half-maximal effect); details: PEO1/OlaR viability, CellTiter-Glo luminescence, 96 h; for Z-AUC: stronger effect = lower value
# How it was run: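 PEO1, PEO4 and PEO1/OlaR ovarian cancer cells, 600 per well, exposed 96 h at 37C to a dilution series. Viability read by CellTiter-Glo luminescence, normalized to DMSO and empty wells; activity summarized as Z-AUC.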
# [5] = Primary qHTS for inhibitors of nuclear receptor binding SET domain protein 2 (NSD2) in an isogenic RCH-ACV NSD2 p.E1099K mutant (9B) (AID 1645876); note: nearly all actives have a fitted effect of over 70% in size; note: potency is the fitted concentration of half-maximal effect
# [6] = Primary qHTS for inhibitors of nuclear receptor binding SET domain protein 2 (NSD2) in an RCH-ACV wild type WT cells (2C) (AID 1645877); note: potency is the fitted concentration of half-maximal effect; nearly all actives have a fitted effect of over 70% in size
# [7] = qHTS assay to identify inhibitors of the type 1 interferon - major histocompatibility complex class I in skeletal muscle: Counter screen cell viability and HiBit confirmation (AID 1347412); details: iHSKM muscle cells + IFN-b, HiBiT or CellTiter-Glo, 24 h; for activity change, negative = inhibition: at 45.9 µM (top of the series); note: potency is the fitted concentration of half-maximal effect; for activity change, negative = inhibition: % is set by controls: 0 for no effect and ±100 for the full control effect; for all read-outs here: nearly all actives have a fitted effect of over 60% in size
# How it was run: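 Human myoblast knock-in line, 4.0 ng/ml IFN-beta stimulation, 24 h compound treatment. Endpoints: HiBiT lytic luminescence (HLA-B level) and CellTiter Glo (ATP). Dosing 12 concentrations, 3-fold steps, 46 uM highest final.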
# [8] = qHTS Assay for Lipid Storage Modulators (AID 1519; calls by dose curve; for activity change, negative = inhibition: % is set by controls: 0 for no effect and ±100 for the full control effect); details: Drosophila S3 cells, BODIPY lipid droplet/cell ratio, laser cytometry, cells loaded with oleic acid
# How it was run: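 Cells seeded at 5,000 per well were treated with compounds over a concentration series and loaded with oleic acid (400 uM, as added). Lipid droplet fluorescence (488 nm excitation, 500-530 nm channel) was read by laser-scanning cytometry and normalized to 20 uM Triacsin C.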
# [9] = measured here: PEO1 parental Z-AUC
# Sequence of Glutathione peroxidase 1 (Homo sapiens) (P07203 whole entry, looked up): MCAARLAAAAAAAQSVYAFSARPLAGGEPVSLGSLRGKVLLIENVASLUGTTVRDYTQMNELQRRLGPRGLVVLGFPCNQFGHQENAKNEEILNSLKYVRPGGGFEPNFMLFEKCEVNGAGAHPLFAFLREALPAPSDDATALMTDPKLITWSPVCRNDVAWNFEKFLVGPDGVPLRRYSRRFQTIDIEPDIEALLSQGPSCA
# Sequence of Phospholipid hydroperoxide glutathione peroxidase GPX4 (Homo sapiens) (P36969 whole entry, looked up): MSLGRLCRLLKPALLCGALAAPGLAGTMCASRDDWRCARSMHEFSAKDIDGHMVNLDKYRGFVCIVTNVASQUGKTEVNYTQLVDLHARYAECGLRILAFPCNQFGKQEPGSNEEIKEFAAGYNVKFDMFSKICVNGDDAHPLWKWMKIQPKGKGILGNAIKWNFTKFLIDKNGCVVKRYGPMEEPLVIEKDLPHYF
smiles,measurement,setting,value
Cn1nccc1Nc1nccc(-c2cc3c(s2)C(C)(C)N(CCN2CCOCC2)C3=O)n1,Potency,[1],inactive
same,Potency,[2],inactive
same,Potency,[3],inactive
same,Z-AUC,[4],-1.65 (inactive)
same,Z-AUC,[4]; [9],-0.829
same,Z-AUC,[4]; measured here: PEO4 Z-AUC,-0.419
CN(C)CCOc1ccc(-c2nc(-c3ccc4c(c3)CC/C4=N\O)c(-c3ccncc3)[nH]2)cc1,Potency,[5],16.6 µM (active)
same,Potency,[6],10.5 µM (active)
same,Potency,[2],inactive
same,Potency,[3],inactive
same,Z-AUC,[4],-0.892 (inactive)
same,Z-AUC,[4]; [9],-1.12
same,Z-AUC,[4]; measured here: PEO4 Z-AUC,-1.55
same,"activity change, negative = inhibition",[7]; HiBiT,24.4% (inactive)
same,"activity change, negative = inhibition",[7]; Viability,-15.1% (inactive)
Nc1nc(OC(c2ccc(-c3cccc(F)c3)cc2)C(F)(F)F)cc(-c2ccc(C[C@H](N)C(=O)O)cc2)n1 (stereo partly drawn),Potency,[1],inactive
same,Potency,[2],inactive
same,Potency,[3],inactive
same,Z-AUC,[4],-0.825 (inactive)
same,Z-AUC,[4]; [9],-0.615
same,Z-AUC,[4]; measured here: PEO4 Z-AUC,-0.247
CC#CC(=O)N1CC[C@@H](n2c(=O)n(-c3ccc(Oc4ccccc4)cc3)c3c(N)ncnc32)C1,Potency,[5],6.61 µM (active)
same,Potency,[6],16.6 µM (active)
same,Potency,[2],inactive
same,Potency,[3],inactive
same,Z-AUC,[4],1.04 (inactive)
same,Z-AUC,[4]; [9],0.828
same,Z-AUC,[4]; measured here: PEO4 Z-AUC,1.1
same,"activity change, negative = inhibition",[7]; HiBiT,-23.5% (inactive)
same,"activity change, negative = inhibition",[7]; Viability,-0.0272% (inactive)
CC1(C)OC2=C(C(=O)c3ccccc3C2=O)[C@H](NCc2ccccc2)[C@@H]1O,Potency,[5],7.42 µM (active)
same,Potency,[6],6.61 µM (active)
same,Potency,[2],inactive
same,Potency,[3],inactive
same,Z-AUC,[4],0.63 (inactive)
same,Z-AUC,[4]; [9],1.22
same,Z-AUC,[4]; measured here: PEO4 Z-AUC,1.45
same,Potency,[7]; HiBiT,9.91 µM (active)
same,Potency,[7]; Viability,14 µM (active)
C/C=C(/C)C(=O)O[C@H]1C(C)=CC23C(=O)C(C=C(CO)[C@@H](O)[C@]12O)[C@H]1[C@@H](C[C@H]3C)C1(C)C (stereo partly drawn),Potency,[1],inactive
same,Potency,[2],inactive
same,Potency,[3],inactive
same,Z-AUC,[4],-0.0624 (inactive)
same,Z-AUC,[4]; [9],-0.301
same,Z-AUC,[4]; measured here: PEO4 Z-AUC,-0.581
CC[C@@H](C)[C@H]1O[C@]2(CC[C@@H]1C)C[C@@H]1C[C@@H](C/C=C(\C)[C@@H](O[C@@H]3C[C@H](OC)[C@H](O[C@H]4C[C@H](OC)[C@@H](O)[C@H](C)O4)[C@H](C)O3)[C@@H](C)/C=C/C=C3\CO[C@@H]4[C@@H](O)C(C)=C[C@@H](C(=O)O1)[C@]34O)O2,Potency,[7]; HiBiT,27.9 µM (active)
same,Potency,[7]; Viability,31.3 µM (active)
CC[C@H]1CN2CCc3cc(OC)c(OC)cc3C2C[C@@H]1CC1NCCc2cc(OC)c(OC)cc21 (stereo partly drawn),Potency,[7]; HiBiT,0.279 µM (active)
Cc1cc(Oc2ccc3nc(COc4ccc(CC5SC(=O)NC5=O)cc4)n(C)c3c2)cc(C)c1N (stereo not drawn),Potency,[1],inactive
same,Potency,[2],inactive
same,Z-AUC,[4],-0.262 (inactive)
same,Z-AUC,[4]; [9],0.128
same,Z-AUC,[4]; measured here: PEO4 Z-AUC,-0.444
CN1C(=O)N(c2cc(Cl)cc(Cl)c2)C(=O)[C@]12CN(Cc1cc(C(=O)O)cs1)C[C@H]2c1ccc(C#N)cc1,Potency,[1],inactive
same,Potency,[2],inactive
same,Z-AUC,[4],0.948 (inactive)
same,Z-AUC,[4]; [9],1.08
same,Z-AUC,[4]; measured here: PEO4 Z-AUC,0.897
CC[C@@]1(O)C(=O)OCc2c1cc1n(c2=O)Cc2c-1nc1cc(F)c(C)c3c1c2[C@@H](N)CC3,Potency,[5],0.0033 µM (active)
same,Potency,[6],0.0026 µM (active)
same,Potency,[2],14.5 µM (active)
same,Potency,[4],0.0087 µM (active)
same,Z-AUC,[4]; [9],-3.81
same,Z-AUC,[4]; measured here: PEO4 Z-AUC,-2.97
same,Potency,[7]; HiBiT,0.313 µM (active)
same,"activity change, negative = inhibition",[7]; Viability,-10.9% (inactive)
NC(=S)N/N=C/c1ncccc1N,Potency,[1],inactive
same,Potency,[2],inactive
same,Z-AUC,[4],0.978 (inactive)
same,Z-AUC,[4]; [9],0.81
same,Z-AUC,[4]; measured here: PEO4 Z-AUC,0.897
O=C(CCc1ccc(O)cc1)c1c(O)cc(O)cc1O[C@@H]1O[C@H](CO)[C@@H](O)[C@H](O)[C@H]1O,"activity change, negative = inhibition",[8]; at 57.5 µM (top of the series),9.34% (inactive)
same,max response,[8]; measured here: cell count channel max response,19.8%
same,max response,[8]; measured here: lipid channel max response,29.9%
same,Potency,[5],inactive
same,Potency,[3],inactive
same,Z-AUC,[4],0.341 (inactive)
same,Z-AUC,[4]; [9],0.557
same,Z-AUC,[4]; measured here: PEO4 Z-AUC,0.754
same,"activity change, negative = inhibition",[7]; HiBiT,6.74% (inactive)
same,"activity change, negative = inhibition",[7]; Viability,1.25% (inactive)
CN[C@@H](C)C(=O)N[C@H](C(=O)N1CCC[C@H]1C(=O)Nc1snnc1-c1ccccc1)C1CCCCC1,Potency,[1],inactive
same,Potency,[3],inactive
same,Z-AUC,[4],1.43 (inactive)
same,Z-AUC,[4]; [9],0.271
same,Z-AUC,[4]; measured here: PEO4 Z-AUC,-0.618
NC(=O)c1cnc2[nH]ccc2c1NC1C2CC3C[C@H]1CC(O)(C3)C2 (stereo partly drawn),Potency,[5],9.34 µM (active)
same,Potency,[6],9.34 µM (active)
same,Potency,[2],inactive
same,Potency,[3],inactive
same,Z-AUC,[4],0.584 (inactive)
same,Z-AUC,[4]; [9],0.594
same,Z-AUC,[4]; measured here: PEO4 Z-AUC,0.746
same,Potency,[7]; HiBiT,2.22 µM (active)
same,"activity change, negative = inhibition",[7]; Viability,-16.1% (inactive)
N#C/C(=C1/Nc2ccccc2S1)c1ccnc(OCc2ccc(CN3CCOCC3)cc2)n1,Potency,[1],inactive
same,Potency,[2],inactive
same,Z-AUC,[4],0.822 (inactive)
same,Z-AUC,[4]; [9],0.219
same,Z-AUC,[4]; measured here: PEO4 Z-AUC,-0.057
O=C(Nc1cnccc1Cl)N1CCN(Cc2ccc3c(c2)OC(F)(F)O3)CC1,Potency,[1],inactive
same,Potency,[2],inactive
same,Potency,[3],inactive
same,Z-AUC,[4],0.437 (inactive)
same,Z-AUC,[4]; [9],0.137
same,Z-AUC,[4]; measured here: PEO4 Z-AUC,0.79
CC(C)C[C@H](NC(=O)[C@H](Cc1ccccc1)NC(=O)OCc1ccccc1)C(=O)C=O,Potency,[1],inactive
same,Potency,[2],inactive
same,Potency,[3],inactive
same,Z-AUC,[4],0.592 (inactive)
same,Z-AUC,[4]; [9],0.57
same,Z-AUC,[4]; measured here: PEO4 Z-AUC,0.338
CCC(=C/[C@H](C)C/C=C/C(C)=C/[C@@H](C)C(=O)[C@@H](C)[C@H](O)[C@@H](C)C/C(C)=C/C(=O)O)/C=C/[C@@H]1OC(=O)C=C[C@@H]1C,Potency,[5],0.0042 µM (active)
same,Potency,[6],0.0042 µM (active)
same,Potency,[2],inactive
same,Potency,[3],10.1 µM (active)
same,Potency,[4],6.92 µM (active)
same,Z-AUC,[4]; [9],-4.05
same,Z-AUC,[4]; measured here: PEO4 Z-AUC,-3.51
same,Potency,[7]; HiBiT,0.0031 µM (active)
same,"activity change, negative = inhibition",[7]; Viability,-3.47% (inactive)
CC(=O)/C=C1/C(=O)N(C)c2ccccc21,Potency,[7]; HiBiT,19.8 µM (active)
same,"activity change, negative = inhibition",[7]; Viability,-2.06% (inactive)
Cc1nc2cccc(N)c2c(=O)n1C1CCC(=O)NC1=O (stereo not drawn),Potency,[1],inactive
same,Potency,[2],inactive
same,Potency,[3],inactive
same,Z-AUC,[4],1.24 (inactive)
same,Z-AUC,[4]; [9],1.14
same,Z-AUC,[4]; measured here: PEO4 Z-AUC,1.38
CO[C@H]1/C=C/O[C@@]2(C)Oc3c(C)c(O)c4c(O)c(c5c(c4c3C2=O)=NC2(CCN(CC(C)C)CC2)N=5)NC(=O)/C(C)=C/C=C/[C@H](C)[C@H](O)[C@@H](C)[C@@H](O)[C@@H](C)[C@H](OC(C)=O)[C@@H]1C,Potency,[1],inactive
same,Z-AUC,[4],1.28 (inactive)
same,Z-AUC,[4]; [9],0.697
same,Z-AUC,[4]; measured here: PEO4 Z-AUC,0.909
